Values joined by “and” are separate entries in the source; they are usually repeats but may differ in a detail not shown here. Equal values may be shown once. ± gives the standard deviation of the averaged measurements. Whole data set: some 1,600 compounds, median “normalized growth (OD600, IQM-normalized) in LPM” near 1, cut for the lowest 2% near 0.014. What follows is part of a selection rich in the lowest values, with near analogues and random picks from the rest.
These compounds were tested on Salmonella enterica serovar Typhimurium SL1344 (assay: normalized growth (OD600, IQM-normalized) in LPM (fraction of plate interquartile mean); higher = more bacterial growth (less inhibition)). Details: LPM pH 5.8; 10 µM; 16 h.

| SMILES | normalized growth |
| --- | --- |
| C[C@@H]1CC2C3C[C@H](F)C4=CC(=O)C=C[C@]4(C)[C@@]3(F)[C@@H](O)C[C@]2(C)[C@@]1(O)C(=O)COC(=O)C(C)(C)C (some centres not stated) | 1.04 ± 0.12 |
| Nc1ccn([C@@H]2O[C@H](CO)[C@@H](O)[C@@H]2O)c(=O)n1 | 1.01 ± 0.067 |
| CC(=O)N(CC(O)CO)c1c(I)c(C(=O)NCCO)c(I)c(C(=O)NCC(O)CO)c1I (configuration not stated) | 1.05 ± 0.036 |
| CO[C@@]1(NC(=O)CSCC#N)C(=O)N2C(C(=O)O)=C(CSc3nnnn3C)CS[C@@H]21 | 0.957 ± 0.052 |
| CN(N=O)C(=O)N[C@H]1C(O)O[C@H](CO)[C@@H](O)[C@@H]1O (mixture of isomers) | 0.929 ± 0.021 |
| CO[C@H]1C[C@@H]2CC[C@@H](C)[C@@](O)(O2)C(=O)C(=O)N2CCCC[C@H]2C(=O)O[C@H]([C@H](C)C[C@@H]2CC[C@@H](O)[C@H](OC)C2)CC(=O)[C@H](C)/C=C(\C)[C@@H](O)[C@@H](OC)C(=O)[C@H](C)C[C@H](C)/C=C/C=C/C=C/1C | 0.964 ± 0.048 |
| Cc1c(NC(C)C)c(=O)n(-c2ccccc2)n1C | 0.981 ± 0.15 |
| OCc1ccccc1O | 1.05 ± 0.04 |
| CC1=CC(=O)c2ccccc2C1=O | 0.984 ± 0.017 |
| O=C(O)C[C@H](O)C[C@H](O)/C=C/c1c(C2CC2)nc2ccccc2c1-c1ccc(F)cc1 | 1.19 ± 0.13 |
| Nc1ncn([C@@H]2O[C@H](CO)[C@@H](O)[C@H]2O)c(=O)n1 | 0.0134 ± 0.00024 |
| CC(=O)Oc1cccc(C(=O)O)c1OC(C)=O | 0.912 ± 0.079 |
| O=[N+]([O-])c1ccc(O)c2ncccc12 | 0.00762 ± 0.00015 |
| C=NC(C(=O)NC1C(=O)N2C1SC(C)(C)C2C(=O)O)c1ccccc1 (configuration not stated) | 0.913 ± 0.058 |
| C[C@H]1O[C@@H](n2cc(F)c(=O)[nH]c2=O)[C@H](O)[C@@H]1O | 0.412 ± 0.11 |
| Oc1c(I)cc(I)c2cccnc12 | 0.58 ± 0.02 |
| CS(=O)(=O)c1ccc([C@@H](O)[C@@H](CF)NC(=O)C(Cl)Cl)cc1 | 0.0094 ± 0.00019 |
| CCCCCCOc1ccccc1C(N)=O | 1.01 ± 0.048 |
| CC[N+](C)(CC)CCOC(=O)C(O)(c1ccccc1)C1CCCCC1 (configuration not stated) | 1.1 ± 0.03 |
| CO[C@@]1(NC(=O)C(C(=O)O)c2ccc(O)cc2)C(=O)N2C(C(=O)O)=C(CSc3nnnn3C)CO[C@@H]21 (some centres not stated) | 0.993 ± 0.045 |
| S=C1SCN(Cc2ccccc2)CN1Cc1ccccc1 | 1.11 ± 0.061 |

| SMILES | normalized growth |
| --- | --- |
| CCCc1nc(C)c2c(O)nc(-c3cc(S(=O)(=O)N4CCN(CC)CC4)ccc3OCC)nn12 | 1.02 ± 0.053 |
| CC(C)C[C@@H]1NC(=O)[C@H](CCCN)NC(=O)[C@H](C(C)C)NC(=O)[C@H](Cc2ccc(O)cc2)N[C@@H](CCC(=O)O)C(=O)N[C@@H](CC(N)=O)C(=O)[C@@H](Cc2ccccc2)NC(=O)[C@H](Cc2ccccc2)NC(=O)[C@@H]2CCCN2C(=O)[C@@H](Cc2ccccc2)NC1=O | 0.992 ± 0.1 |
| CO[C@H]1/C=C/O[C@@]2(C)Oc3c(C)c(O)c4c(O)c(c5c(nc6cc(C)ccn65)c4c3C2=O)NC(=O)/C(C)=C\C=C\[C@H](C)[C@H](O)[C@@H](C)[C@@H](O)[C@@H](C)[C@H](OC(C)=O)[C@@H]1C | 0.0104 ± 0.00017 |
| NC1CCN(c2c(F)cc3c(=O)c(C(=O)O)cn(C4CC4)c3c2Cl)C1 (configuration not stated) | 0.0132 ± 0.00024 |
| C#C[C@]1(OC(C)=O)CC[C@H]2[C@@H]3CCC4=CC(=O)CC[C@@H]4[C@H]3CC[C@@]21C | 1.14 ± 0.03 |
| C[C@@H](O)CN(CCN(C[C@@H](C)O)C[C@@H](C)O)C[C@@H](C)O | 1.17 ± 0.054 |
| CCOC(=O)COc1ccc2c(=O)cc(-c3ccccc3)oc2c1 | 1.01 ± 0.035 |
| Cc1cc(C)cc(OCC2CNC(=O)O2)c1 (configuration not stated) | 1.02 ± 0.03 |
| CCCNC(C)(C)COC(=O)c1ccccc1 | 0.983 ± 0.027 |
| CCCCCCCCCCCCCCCCCCCCCCO | 1.11 ± 0.1 |
| Cc1oc(=O)oc1CN1CCN(c2cc3c(cc2F)c(=O)c(C(=O)O)c2n3C(C)S2)CC1 (configuration not stated) | 0.00846 ± 7.6e-05 |
| CC1(C)[C@@H](O)CC[C@]2(C)[C@H]3C(=O)C=C4[C@@H]5C[C@@](C)(C(=O)O)CC[C@]5(C)CC[C@@]4(C)[C@]3(C)CC[C@@H]12 | 0.906 ± 0.073 |
| CC(=O)OCC(=O)[C@@]1(O)CC[C@H]2[C@@H]3CCC4=CC(=O)C=C[C@]4(C)[C@@]3(Cl)[C@@H](Cl)C[C@@]21C | 0.894 ± 0.024 |
| CC(=O)Nc1cccc(O)c1 | 1.02 ± 0.014 |
| CCC(=O)OCC(=O)[C@@]1(OC(=O)CC)[C@H](C)CC2C3C([C@@H](O)C[C@@]21C)[C@@]1(C)C=CC(=O)C=C1C[C@H]3Cl (some centres not stated) | 1.03 ± 0.019 |
| C1CCN2C[C@@H]3C[C@@H](CN4CCCC[C@@H]34)[C@H]2C1 | 1.13 ± 0.04 |
| O=C([O-])[C@H]1/C(=C/CO)O[C@@H]2CC(=O)N21.[Li+] | 1.12 ± 0.076 |
| CO[C@H]1/C=C/O[C@@]2(C)Oc3c(C)c(O)c4c(O)c(c(/C=N/N5CCN(C)CC5)c(O)c4c3C2=O)NC(=O)/C(C)=C\C=C\[C@H](C)[C@H](O)[C@@H](C)[C@@H](O)[C@@H](C)[C@H](OC(C)=O)[C@@H]1C | 0.0102 ± 0.00021 |
| Clc1ccccc1CN1CCc2sccc2C1 | 1.02 ± 0.037 |
| CC(NCCC(c1ccccc1)c1ccccc1)c1ccccc1 (configuration not stated) | 0.976 ± 0.038 |
| CCCCCCCCCCCCCCCC(=O)OC[C@@H](NC(=O)C(Cl)Cl)[C@H](O)c1ccc([N+](=O)[O-])cc1 | 1.04 ± 0.082 |

| SMILES | normalized growth |
| --- | --- |
| Cc1cc(NS(=O)(=O)c2ccc(N)cc2)no1 | 1.01 ± 0.022 |
| CC(=O)OCC(=O)[C@@]1(O)[C@@H](C)C[C@H]2[C@@H]3CCC4=CC(=O)C=C[C@]4(C)[C@@]3(F)[C@@H](O)C[C@@]21C | 1.01 ± 0.033 |
| O=C(Nc1ccccc1)OCC(CN1CCCCC1)OC(=O)Nc1ccccc1 (configuration not stated) | 0.903 ± 0.047 |
| C[C@@H]1CN(c2c(F)c(F)c3c(=O)c(C(=O)O)cn(C4CC4)c3c2F)C[C@H](C)N1 | 0.0487 ± 0.0099 |
| CC(=O)N[C@@H]([C@@H](O)[C@H](O)[C@H](O)CO)[C@@H](O)CC(=O)C(=O)O | 1 ± 0.065 |
| COc1c(N2C[C@@H]3CCCN[C@@H]3C2)c(F)cc2c(=O)c(C(=O)O)cn(C3CC3)c12 | 0.0131 ± 0.0045 |
| CC(=O)NCCCCCC(=O)O | 1.11 ± 0.034 |
| COC(=O)/C=C/C(=O)OC | 1.42 ± 0.16 |
| C=COCC(F)(F)F | 0.991 ± 0.044 |
| O=C(OOC(=O)c1ccccc1)c1ccccc1 | 1.08 ± 0.046 |
| Cc1c(OCC(F)(F)F)ccnc1C[S@@+]([O-])c1nc2ccccc2[nH]1 | 0.967 ± 0.085 |
| CS(=O)(=O)c1ccc([C@@H](O)[C@@H](CO)NC(=O)C(Cl)Cl)cc1 | 0.934 ± 0.078 |
| CCN(CC)C(=O)/C(C#N)=C/c1cc(O)c(O)c([N+](=O)[O-])c1 | 0.924 ± 0.023 |
| Nc1nc(=O)[nH]cc1F | 0.742 ± 0.12 |
| CC(=O)Nc1ccc(OC(C)=O)cc1 | 1.05 ± 0.08 |
| CCn1nc(C(=O)O)c(=O)c2cc3c(cc21)OCO3 | 0.00789 ± 0.00035 |
| CC(C)(S)[C@@H](N)C(=O)O | 1.083 ± 0.0063 |
| COc1ccc2cc1Oc1ccc(cc1)C[C@H]1c3c(cc4c(c3Oc3cc5c(cc3OC)CCN(C)[C@@H]5C2)OCO4)CCN1C | 0.938 ± 0.024 |
| C[C@@H]1CN(c2c(F)c(N)c3c(=O)c(C(=O)O)cn(C4CC4)c3c2F)C[C@H](C)N1 | 0.0193 ± 0.0046 |
| CC(=O)Nc1c(I)cc(I)c(C(=O)O)c1I | 0.949 ± 0.12 |
| O=c1[nH]cnc2c1ncn2[C@@H]1O[C@H](CO)[C@@H](O)[C@H]1O | 1.13 ± 0.034 |

| SMILES | normalized growth |
| --- | --- |
| CC(S)C(=O)NCC(=O)O (configuration not stated) | 0.982 ± 0.071 |
| CC1(C)S[C@@H]2[C@H](N3C(=O)[C@@H](c4ccccc4)NC3(C)C)C(=O)N2[C@H]1C(=O)O | 0.976 ± 0.053 |
| CCC/C=C\C=C/C(=O)N[C@@H](CC(N)=O)C(=O)NC(CC(N)=O)C(=O)N[C@@H](C(=O)N[C@H](CCCN)C(=O)N[C@@H](C(=O)N[C@@H](C(=O)N[C@@H](C(=O)N[C@H](C(=O)N[C@@H](Cc1ccccc1)C(=O)N[C@H](CCCN)C(=O)NC(C(=O)N[C@H](C(=O)NC(C(=O)NCC(=O)N[C@@H](CC(C)C)C(=O)N[C@H](C)C(=O)NC(C(=O)O)C1CCC(O)C(Cl)C1)C1CCC(O)CC1)[C@H](C)O)C1CCC(O)CC1)[C@H](C)O)C1CCC(O)CC1)C1CCC(O)CC1)[C@H](C)O)C1CCC(O)CC1 (some centres not stated) [RAMOPLANIN [A2 shown; 2mM]] | 1.31 ± 0.07 |
| CC1(C)S[C@@H]2[C@H](NC(=O)[C@H](C(=O)O)c3ccsc3)C(=O)N2[C@H]1C(=O)O | 1.01 ± 0.022 |
| O=C(N[C@H](CO)[C@H](O)c1ccc([N+](=O)[O-])cc1)C(Cl)Cl | 0.0146 ± 0.00075 |
| NC(=O)C1(N2CCCCC2)CCN(CCCC(=O)c2ccc(F)cc2)CC1 | 1.02 ± 0.051 |
| CCNC(=O)/C=C/c1cccc(Br)c1 | 1.08 ± 0.035 |
| CC(=O)OC/C=C(C)/C=C/C=C(C)/C=C/C1=C(C)CCCC1(C)C | 0.905 ± 0.06 |
| O=c1[nH]cc(F)c(=O)[nH]1 | 0.0109 ± 0.0049 |
| OC[C@@H](O)[C@@H](O[C@@H]1O[C@H](CO)[C@H](O)[C@H](O)[C@H]1O)[C@H](O)[C@@H](O)CO | 0.98 and 0.904 |
| COc1cccc2c1C(=O)c1c(O)c3c(c(O)c1C2=O)C[C@@](O)(C(C)=O)C[C@@H]3O[C@H]1C[C@H](N)[C@H](O)[C@H](C)O1 | 0.946 ± 0.016 |
| N[C@@H](Cc1cc(I)c(Oc2cc(I)c(O)c(I)c2)c(I)c1)C(=O)O | 1.03 ± 0.039 |
| C[C@H]1O[C@H](O[C@H]2[C@H](O)[C@@H](O)[C@@H](O[C@H]3[C@H](O)[C@@H](O)C(O)O[C@@H]3CO)O[C@@H]2CO)[C@H](O)[C@@H](O)[C@@H]1N[C@H]1C=C(CO)[C@@H](O)[C@H](O)[C@H]1O (some centres not stated) | 1.07 ± 0.011 |
| O=C(O)c1ccc(S(=O)(=O)N(Cl)Cl)cc1 | 0.999 ± 0.013 |
| Cc1nc(-c2ccc(OCC(C)C)c(C#N)c2)sc1C(=O)O | 1.02 ± 0.038 |
| CCCCCCNC(=O)n1cc(F)c(=O)[nH]c1=O | 0.007569 ± 7.1e-05 |
| CCN(CC)CCOc1ccc2c(c1)C(=O)c1cc(OCCN(CC)CC)ccc1-2 | 1.02 ± 0.083 |
| Cc1cccc(C)c1NC(=O)c1ccccc1C(=O)O | 1.15 ± 0.12 |
| OCCN1C[C@H](O)[C@@H](O)[C@H](O)[C@H]1CO | 0.993 ± 0.016 |
